USP30 block = inhibitors of human USP30 deubiquitinase. Q70CQ3. purified USP30, Ub-rhodamine cleavage fluorescence. inhibition, % at 25 µM. 47,000 tested, 5.3% active
USP8 block = human USP8 deubiquitinase inhibition; P40818; purified USP8, Ub-rhodamine cleavage fluorescence, 30 min; inhibition, % at 20 µM; 47,000 tested, 4.2% active; AID 1645853
USP10 block = inhibitors of human USP10 deubiquitinase; Q14694; purified USP10, Ub-rhodamine fluorescence, 60 min; inhibition, % at 20 µM; 47,000 tested, 1.1% active
USP17 block = inhibitors of human USP17 deubiquitinase | A8MUK1 | purified USP17, Ub-rhodamine cleavage fluorescence, 3 h | inhibition, % at 50 µM | 47,000 tested, 6.5% active | AID 1645855
USP28 inh = blocks human USP28 ubiquitin-rhodamine cleavage; AID 1645857; 47,000 tested, 3% active; Q96RU2; inhibition, % at 25 µM; purified USP28, Ub-rhodamine cleavage fluorescence, 30 min
* = called active by the depositor; · = no result given. Shown are actives, neighbours in structure and some others; about 13% of the full set was active somewhere. Cut-off read from the data, not from the text of the source: active = inhibition above about 30%; inactive = the rest.

SMILES | USP30 block | USP8 block | USP10 block | USP17 block | USP28 inh
O=C(Cn1cccc1-c1nnc(C2CC2)o1)Nc1cccc(F)c1 | -8.2 | 0.1 | -0.7 | 32.3* | -0.5
C=C(C)CSc1nc2sc3c(c2c(=O)n1CCc1ccccc1)CCN(C)C3 | -285.4 | -22.1 | -12.9 | -52.7 | -46.8
CCN(Cc1ccccc1)S(=O)(=O)c1ccc(C(=O)Nc2ccc3c(c2)OCCO3)cc1 | 40.0* | 21.6 | 9.9 | 10.0 | 60.3*
CC(C)c1ccc(OCC(=O)NCC2(N3CCN(C)CC3)CCCCC2)cc1 | 30.3* | -3.7 | 0.1 | -2.2 | 16.2
COc1ccc(CC(=O)Nc2ccc3nc(N4CCOCC4)cc(C)c3c2)cc1 | 37.7* | 20.9 | -1.3 | 53.5* | 22.2
COc1ccc(C)cc1NC(=O)C1CCN(S(=O)(=O)c2cccnc2)CC1 | -15.4 | 1.0 | -1.9 | -3.1 | -7.4
O=C(Cn1cnc(-c2noc(-c3cccc(F)c3)n2)c1)Nc1ccccc1 | -6.1 | 64.5* | 27.5 | 8.0 | -5.0
CC1CCC(NC(=O)C2CCCN2S(=O)(=O)c2ccc3nc(-c4ccccc4)[nH]c3c2)CC1 (stereo not drawn) | -9.5 | 25.4 | 9.4 | 34.1* | 17.5
O=C(Nc1cccc(Cl)c1)c1ncn2c1CNS(=O)(=O)c1ccccc1-2 | 36.0* | 22.7 | 37.0* | 33.4* | 66.2*
Cc1cc(C)c(NC(=O)CCC(=O)N2CCCn3nc(C)cc32)c(C)c1 | -7.1 | -18.0 | 0.0 | -9.4 | -4.3
CCc1ccc(C2CN3C(=O)CN(Cc4ccco4)C(=O)[C@]3(C)c3[nH]c4ccccc4c32)cc1 (stereo partly drawn) | -74.5 | -2.1 | -8.2 | -15.3 | -14.6
CCc1noc(C)c1C(=O)Nc1nnc(C2CC2)s1 | -1.7 | 5.2 | 1.8 | -0.1 | -1.4
CC(=O)NC(Cc1ccccc1F)C(=O)NC1CCN(C(=O)Nc2ccccc2F)CC1 (stereo not drawn) | 12.7 | 9.7 | -0.3 | 1.1 | 10.9
CC(=O)Nc1cccc(C(=O)N(Cc2ccco2)C2(C(=O)Nc3c(C)cccc3C)CCCCC2)c1 | -7.3 | -6.1 | -5.3 | -6.8 | -3.8
Cc1nccc(-c2sc(C3CCN(C(=O)Cc4nonc4C)CC3)nc2C)n1 | 28.1 | -11.6 | 0.0 | 7.4 | 14.0
COc1ccc(CNC(=O)CSc2ccc(NC(C)=O)cc2)cc1OC | 21.7 | 13.5 | 3.0 | 5.5 | 12.1
CCN(CC)c1ccc2ccc(C(=O)N3CCN(c4ccncc4)CC3)cn12 | 35.6* | -184.1 | -5.3 | -10.5 | 19.1
COc1ccc(/C=C/C(=O)NC(=NCCc2c[nH]c3cc(OC)ccc23)Nc2nc(C)cc(C)n2)cc1 | -61.6 | 2.8 | -1.5 | -17.0 | -37.2
O=C(Nc1nc2c(s1)CCC2C(=O)NCc1ccncc1)c1ccccc1 (stereo not drawn) | -39.4 | -24.8 | -9.4 | -14.1 | -16.4
COc1ccc(CCC(=O)Nc2ccc3nc(N4CCN(c5ncccn5)CC4)cc(C)c3c2)cc1 | 30.3* | 36.3* | 13.8 | 9.7 | 15.6
O=C(Nc1nnc(-c2ccc(F)cc2)s1)c1c(F)cccc1F | 25.7 | -9.8 | -2.5 | 41.1* | 10.8
CCc1cc2c(NCc3cccnc3)nc(C)nc2s1 | 12.6 | 3.6 | 0.1 | -2.4 | 2.1
CC(C)CCNC(=O)c1ccc2ccnc(N3CCN(c4ccccc4F)CC3)c2c1 | -34.5 | 66.9* | -7.6 | 18.7 | -14.6
COc1cccc(CNC(=O)C2=Cc3cccc(OC)c3OC2)c1 | 0.1 | 20.2 | -1.1 | -102.8 | 60.2*
COc1cccc(CC(=O)N2CCC(c3cc(N)on3)CC2)c1 | -0.2 | 5.3 | 3.8 | 4.0 | -3.6
SMILES | USP30 block | USP8 block | USP10 block | USP17 block | USP28 inh
CC(OC(=O)c1ccc(NS(=O)(=O)c2ccc3c(c2)OCCO3)cc1)C(=O)Nc1ccc(C#N)cc1 (stereo not drawn) | · | 1.2 | 8.3 | 15.6 | ·
O=c1[nH]c(=O)n(Cc2ccccc2)c2c1CN(Cc1ccccc1)CN2 | -8.3 | 11.6 | 5.3 | 15.3 | 12.9
O=C1CCCC2=C1C(c1ccc(Cl)cc1)n1c(nc3ccccc31)N2 (stereo not drawn) | 37.2* | 12.7 | -0.8 | 20.7 | 18.2
Cc1ccc2c(=O)c(C(=O)N3CCCC3)cn(CC(=O)NC3CCCC3)c2n1 | -10.3 | 6.3 | -2.4 | · | -5.0
O=C(C1CCCN(S(=O)(=O)Cc2ccccc2)C1)N1CCC(Cc2ccccc2)CC1 (stereo not drawn) | 30.5* | 8.6 | 6.1 | 2.6 | 13.8
O=C(c1noc2c1CCCC2)N1CCCCC1c1ccn2nccc2n1 (stereo not drawn) | -11.3 | 3.1 | -0.6 | -1.9 | -1.9
O=C(Cn1cccc1-c1nnc(-c2ccccc2)o1)Nc1ccccc1 | · | -16.8 | -2.4 | 22.3 | ·
Cc1ccc(OCc2nc(C#N)c(N3CCCCC3)o2)cc1 | 12.3 | -0.9 | -1.6 | 26.4 | 36.8*

Screening data (PubChem)
